# Rows were chosen to be rich in hits. Some 6.5% of all compounds tested hit in one or more screens of this group.
# HCMV antiviral: qHTS Assay for inhibitors of the human cytomegalovirus (HCMV); activity change, negative = inhibition, % at 57.5 µM; hit rate 4.5% among 410,000; AID 1259415, 2018; HFF cells, HCMV-luciferase reporter, 72 h; active compounds read low; in the data active = activity change below about -60%; inconclusive = no clear call, values can overlap the other calls; inactive = above about -39%
#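 Two-dose cell screen: HFF monolayers treated with compounds and infected with luciferase-expressing HCMV at 1 PFU/cell, 72 h at 37C, then lysed for luciferase measurement.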
# VACV Venus inh: qHTS for Stage-Specific Inhibitors of Vaccinia Orthopoxvirus: Venus Reporter Primary qHTS. Vaccinia virus Venus reporter expression, fluorescence. Potency, µM (highest dose often 36.5 µM), actives largely listed as inhibitors. hit rate 0.46% among 330,000; calls by dose curve; tested in A549 cells; note: nearly all actives have a fitted effect of over 30% in size
# Lassa entry inh: qHTS for Inhibitors of binding or entry into cells for Lassa Virus; Lassa virus pseudotype entry inhibition, cell reporter; Potency, µM (top dose mostly 37.9 µM), hits mostly inhibitors; hit rate 1.2% among 300,000; calls by dose curve; tested in HEK293 cells; note: nearly all actives have a fitted effect of over 50% in size
# FMDV antiviral: High Throughput Screening for Foot and Mouth Disease Virus Antivirals; FMDV antiviral cell-based qHTS; Potency, µM (titrated, usually from 57.9 µM), hits mostly inhibitors; hit rate 1.2% among 410,000; AID 1159524, 2015; calls by dose curve; tested in HEK293T cells; note: read-out not given here; nearly all actives have a fitted effect of over 45% in size
# Vaccinia mCherry: qHTS for Stage-Specific Inhibitors of Vaccinia Orthopoxvirus: mCherry Reporter Primary qHTS | Vaccinia virus mCherry reporter infection, fluorescence | AID 720579, 2013 | Potency, µM (highest dose often 36.5 µM), most hits filed as inhibitors | hit rate 0.63% among 310,000; calls by dose curve; tested in A549 cells; note: nearly all actives have a fitted effect of over 35% in size
# MARV entry inh: qHTS for inhibitors of binding or entry into cells for Marburg Virus | hit rate 1.8% among 300,000 | Potency, µM (top dose mostly 37.8 µM), actives largely listed as inhibitors | AID 540276, 2011 | Marburg virus pseudotyped entry inhibition, cell reporter; calls by dose curve; tested in HEK293 cells
# A number is an active result; - = inactive; ? = inconclusive; . = no result shown; [ ] = another dose, or the depositor's remark.
SMILES,HCMV antiviral,VACV Venus inh,Lassa entry inh,FMDV antiviral,Vaccinia mCherry,MARV entry inh
Oc1cccc(Nc2c3ccccc3nc3ccccc23)c1,-100,10µM,.,?,?,.
Cc1oc(-c2cccc(NC(=O)c3ccccn3)c2)nc1CNC(=O)c1ccc(C(F)(F)F)cc1,.,-,.,-,-,.
Cc1cc(NC(=O)CSc2ccc(-c3nc4cc(C)c(C)cc4[nH]3)cn2)no1,.,.,-,-,.,?
O=C1/C(=C/c2cccc(Cl)c2)SC(=S)N1CCC(=O)N1CCCCC1CCO (stereo not drawn),-82.5,.,.,-,.,.
c1cc2c(cc1-c1[nH]ncc1CN1CC3C[C@@H]4CC1C[C@H](C3)C4)OCO2,-69,-,-,-,-,-
O=C(O)c1cc([N+](=O)[O-])ccc1N1CCCCC1,-,-,-,-,-,-
CCCNC(=O)Cn1nc(-c2ccccc2OC)ccc1=O,-,-,.,-,-,.
CC(=O)/C(C#N)=C1\NC(=O)[C@@H](Cc2ccccc2)S1,.,.,.,.,.,2.51µM
O=S(=O)(c1ccc(F)cc1)N1CCCC(c2nc(-c3ccc(F)cc3)no2)C1 (stereo not drawn),-,-,.,-,-,.
COCCn1c(=S)[nH]c2cc(C(=O)NCCc3ccccc3)ccc2c1=O,-,-,-,-,-,?
Cc1ccn2c(=O)cc(COc3ccc(NC(=O)C(C)(C)C)cc3)nc2c1,-,-,-,-,-,.
NS(=O)(=O)c1ccc(CCNc2ccc(C(F)(F)F)cn2)cc1,-77,-,.,-,-,-
c1cc2c3c(cccc3c1)NC1(CCC3(CC1)Nc1cccc4cccc(c14)N3)N2,?,10µM,.,?,?,.
O=c1c(O)c(-c2cc(O)c(O)c(O)c2)oc2cc(O)cc(O)c12,?,-,?,-,-,22.3µM
COc1cc(N2C(=O)C=CC2=O)c(OC)cc1Cl,-98,-,?,35µM,-,?
O=C(C[N+]12CN3CN(CN(C3)C1)C2)c1ccc(I)cc1,.,-,.,.,-,.
Cc1coc2c1c(C)cc1oc(=O)c(CC(=O)NCCc3ccc(Cl)cc3)c(C)c12,-,-,-,-,-,-
COc1ccc(C(O)c2ncc(-c3ccccc3)[nH]2)c(OC)c1 (stereo not drawn),-66.5,-,.,-,-,.
COc1cccc(C2CC3C(=O)C=CC2N3Cc2ccccc2)c1 (stereo not drawn),-97,-,-,?,-,?
CCN1C(=O)[C@@H]2[C@H]3[C@H](O)[C@H](O)CC(=NO[C@H](C)c4cn([C@@H]5COC[C@@H]5O)nn4)[C@@H]3CC[C@H]2C1=O,.,.,.,.,.,-
CN(C)c1ccc(/C=C/c2sc3ccccc3[n+]2CCCCI)cc1,.,-,.,.,-,.
CCC[C@H]1[C@@H](NS(=O)(=O)c2cccc(C)c2)CC[C@@]23CCCN2C(=O)CCC[C@@H]13,-,.,.,.,.,.
C[C@]12CCC(=O)C=C1C=CC1C2CC[C@]2(C)C(=O)CCC12 (stereo partly drawn),-70,-,?,-,-,-
COc1ccc(C(=O)Oc2ccc(F)cc2C(=O)/C=C/c2ccc(OC)c(OC)c2)cc1,?,-,?,39.8µM,-,-
COc1ccc(NS(=O)(=O)c2cc(NC(=O)c3cccs3)ccc2N2CCCC2)cc1,-97,-,?,-,-,?
SMILES,HCMV antiviral,VACV Venus inh,Lassa entry inh,FMDV antiviral,Vaccinia mCherry,MARV entry inh
FC(F)(F)c1cnc(NNC(=S)Nc2ccc(Cl)cc2)c(Cl)c1,-99,?,?,-,?,?
Cc1cccc(-n2c3nc(=O)[nH]c(=O)c-3cc3cc([N+](=O)[O-])ccc32)c1,-66.1,?,?,35.5µM,?,?
O=[N+]([O-])c1ccc(CN2CCN(c3ncccn3)CC2)cc1,?,.,.,-,.,.
COCCN(Cc1cc2cc3c(cc2nc1Cl)OCO3)C(=O)c1ccc(C)cc1,-69.5,.,.,?,.,.
O=C1COc2ccc(-c3csc(=Nc4ccc(OC(F)F)cc4)n3CC3CCCO3)cc2N1 (stereo not drawn),-93.6,.,?,22.4µM,.,-
Cc1ccc(NC(=O)CSc2nnc3c(n2)[nH]c2ccccc23)cc1,-,-,-,-,-,-
CCCOc1ccc(OCC(=O)c2[nH]c(C)c(C(C)=O)c2C)cc1,-,.,?,?,.,-
CC1CCCC(NC(=O)CN2C(=O)NC(C)(c3cc(F)ccc3F)C2=O)C1C (stereo not drawn),-,-,?,-,-,-

# Screening results: PubChem, National Center for Advancing Translational Sciences (NCATS)
